Laboratory results published in PubChem BioAssay (NCI).
The panel holds about 83,000 compounds, 20% with a hit somewhere; the sample as a whole holds those more often.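 Testing used 96-well plates and a 48-hour single-concentration exposure. Example: -40 means 40% of the starting cells died.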 A number with no mark means an inactive call. Active and inactive are the calls of the source. The calls were made as follows: active = growth percent below 10; inactive = the rest.

Tested on: HL-60(TB) leukemia
Experiment: NCI-60 one-dose screen, 48 h (100 = growth as untreated, 0 = no growth, -100 = all killed)
Details: 10 µM unless noted

Compound	growth
Clc1cc(Cl)c(OCCCCCCN2CCNCC2)c(Cl)c1	-34.3% (active)
COc1cc(C(=O)/C=C/c2ccc3nc(-c4cc(F)cc(F)c4)sc3c2)cc(OC)c1OC	60.1%
C/C(Cc1ccc(Cl)cc1)=C(\c1ccc(OCCCN(C)C)cc1)c1ccc(OC(=O)Cc2ccccc2)cc1	88.7%
NC(N)=N/N=C(\c1ccccc1)C(O)c1ccccc1 (stereo not given)	96.7%
COc1cc2nc(Cl)nc(Nc3cccc(C(=O)/C=C/c4ccccc4)c3)c2cc1OC	70.1%
Fc1ccc(Nc2nnc(-c3ccc(Cl)cc3)o2)cc1	91.4%
CC1(C)C(=O)/C(=C\c2cccnc2)C[C@]2(C)[C@H]3CC[C@@H]4[C@@H](C(=O)/C=C/c5ccncc5)CC[C@@]4(C)[C@]3(C)CC[C@@H]12	-11% (active)
O=C1CS/C(=N\Nc2cc(=O)[nH]c3ccccc23)N1c1ccccc1	96.2%
S=c1nc(-c2ccccn2)c(-c2ccccn2)n[nH]1	92.8%
Cc1nc2sc(C(=O)Nc3cccc(Br)c3)c(N)c2cc1C(=O)c1ccc(C(F)(F)F)cc1	98.7%
CCCCCCCCCCCCCCCC(=O)OCC1OC(n2cnc3c(=S)nc(N)[nH]c32)C(OC(=O)CCCCCCCCCCCCCCC)C1OC(=O)CCCCCCCCCCCCCCC (stereo not given)	86%
O=C(NNc1ccccc1)C1CCCN1 (stereo not given)	9.36% (active)
c1csc(-c2cn3nc(-c4c[nH]c5ccccc45)sc3n2)c1	7.07% (active)
CNC(=O)c1cc(Oc2ccc3nc(NC(=O)Nc4ccc(Cl)cc4)sc3c2)ccn1	98.9%
O=C1c2ccccc2C(=O)c2c1cc1c(c2[N+](=O)[O-])OCO1	7.66% (active)
N[C@H]1CCC[C@@H]1NCCCCN1C(=O)c2cccc3cccc(c23)C1=O	85.5%
Cc1ccc(-c2csc(NC(=O)CSc3nc(-c4ccccc4)cc(=O)[nH]3)n2)cc1	49.4%
COc1cc(/C=C/C(=O)/C=C(O)/C=C/c2ccc(OC(=O)C34CC5CC(CC(C5)C3)C4)c(OC)c2)ccc1OC(=O)C12CC3CC(CC(C3)C1)C2	104%
O=C(NCCCCO)c1cncnc1Nc1ccc2c(ccn2Cc2cccc(F)c2)c1	100%
C=C1SC(=Nc2c(C)cccc2C)N(c2nc(Cl)nc(Cl)n2)C12CCCCC2	100%

Compound	growth
CN(C)CCS(=O)(=O)Nc1cc(-c2ccc3ncc(C#N)c(Nc4ccc(F)c(Cl)c4)c3c2)cnc1Cl	-28.4% (active)
O=C(NCCCNc1nccc(-n2ccc3cccnc32)n1)c1c(F)cccc1F	102%
O=[N+]([O-])c1cccc(-c2nc3sccn3c2-c2ccnc(NCCCNS(=O)(=O)c3ccc(Cl)cc3)n2)c1	26.1%
Nc1ncn([C@@H]2O[C@H](CO)[C@@H](O)[C@H]2O)c(=O)n1	-2.84% (active)
Cc1ccc([P+](Cc2ccccc2)(c2ccccc2)c2ccccc2)cc1	-36.4% (active)
CCOc1ccc(-n2nc(C(=O)NCc3ccccc3OC)nc2-c2cc(OC)c(OC)c(OC)c2)cc1	19.1%
O=C1C(c2c(O)[nH]c3ncccc23)=Nc2ccccc21	173%
CCCCCCCCCCCCCC[n+]1ccc2c(C)c3c(c(C)c2c1)c1cc(O)ccc1n3CC	-40.6% (active)
COc1ccc(-c2cc(-c3ccc(Cl)cc3)nc(SCCCC(=O)NO)n2)cc1OC	-32.4% (active)
CCC1CCCCN1C(=S)N/N=C(\C)c1ccccn1 (stereo not given)	8.04% (active)
COc1ccc(/C=C2\Oc3cc(OCCCN4CCCCC4)ccc3C2=O)cc1OC	99.9%
CCC(=O)Oc1ccc(OC)cc1	82.6%
Nc1c(Cl)cc2c(c1Br)C(=O)c1ccccc1C2=O	70.7%
C=C1C(=O)O[C@H]2[C@H]1CC/C(COC(=O)/C=C\C(=O)NCc1ccc(Cn3c(=O)sn(-c4ccccc4)c3=O)cc1)=C\CC[C@@]1(C)O[C@@H]21	-3.22% (active)
Oc1ccc(CCCCCCc2ccc(O)cc2)cc1	100%
O=C(N/N=C\c1cc(Cl)ccc1O)N/N=C/c1cc(Cl)ccc1O	6.64% (active)
COc1cc(-c2c(-c3ccccc3)c[nH]c2C(=O)NCCCO)c(OC)c2c1OCO2	91.4%
CCCCc1ccc(C(N)=O)nc1	88.2%
COc1c(N2CC3CCCN(C(C)=O)C3C2)c(F)cc2c(=O)c(C(=O)N[C@H]3C(O)[C@@H](O)C(CO)O[C@H]3O)cn(C3CC3)c12 (stereo not given in full)	103%
Fc1ccc(Nc2ncnc3ccc(-c4cnc5[nH]ccc5c4)cc23)cc1Cl	-22.3% (active)
